The values below come from PubChem BioAssay AID1499 (Sanford-Burnham Center for Chemical Genomics, 2009).

Molecules are shown by their SMILES. Screen size: about 93,000 compounds; about 65 (0.07%) were called active. This excerpt belongs to a sample that is enriched for actives. Unmarked numbers belong to inactive results.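 Rule for the calls: active = 10 µM primary screen giving 50% or more activity, confirmed by 40% or more on retest at that dose; inactive = the rest.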

Integrin beta-2 (Homo sapiens) + Integrin alpha-M (Homo sapiens), sequence (P05107 whole entry, looked up, other chains not shown): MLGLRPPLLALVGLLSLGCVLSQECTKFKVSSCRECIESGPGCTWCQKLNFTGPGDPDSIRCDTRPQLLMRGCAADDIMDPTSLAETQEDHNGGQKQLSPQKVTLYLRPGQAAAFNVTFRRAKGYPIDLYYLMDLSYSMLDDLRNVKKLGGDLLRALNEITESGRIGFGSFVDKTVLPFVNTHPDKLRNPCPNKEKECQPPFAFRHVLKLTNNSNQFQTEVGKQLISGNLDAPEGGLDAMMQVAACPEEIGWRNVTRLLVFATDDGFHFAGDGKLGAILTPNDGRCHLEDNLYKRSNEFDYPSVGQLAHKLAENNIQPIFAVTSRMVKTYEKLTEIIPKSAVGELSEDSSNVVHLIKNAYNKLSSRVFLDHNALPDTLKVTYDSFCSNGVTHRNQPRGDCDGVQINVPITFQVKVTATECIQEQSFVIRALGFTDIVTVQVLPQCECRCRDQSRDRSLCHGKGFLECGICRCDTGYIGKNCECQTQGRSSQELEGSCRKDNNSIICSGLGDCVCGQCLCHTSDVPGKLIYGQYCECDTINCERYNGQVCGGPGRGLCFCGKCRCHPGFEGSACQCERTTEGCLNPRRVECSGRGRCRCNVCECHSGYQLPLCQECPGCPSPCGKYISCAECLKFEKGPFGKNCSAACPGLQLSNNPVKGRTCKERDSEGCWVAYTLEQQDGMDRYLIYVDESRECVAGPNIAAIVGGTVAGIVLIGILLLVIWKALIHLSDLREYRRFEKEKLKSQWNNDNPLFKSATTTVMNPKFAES

The assay concerns the target Integrin beta-2 (Homo sapiens) + Integrin alpha-M (Homo sapiens) (UniProt P05107+P11215). The experiment in a line: agonists of integrin CD11b/CD18-fibrinogen binding – K562 cells, luminescence, primary screen (AID 1499). Conditions: K562 CD11b/CD18 adhesion to fibrinogen, ATPlite luminescence; at 10 µM; active compounds read high. (In ATP-based viability assays light output follows the ATP content of the culture.)
`CCc1nnc(NC(=O)C2CC(=O)N(c3ccc4c(c3)OCCO4)C2)s1` (centres undefined): the activation was 5%.
The value for `COc1cccc(NC(=O)C(Sc2nc3ccccc3c(=O)n2CC(C)C)c2ccccc2)c1` (centres undefined) was 1%.
The value for `CNc1ccc(NC(C)=O)cc1[N+](=O)[O-]` was 2.9%.
`CN(Cc1ccccc1)C(=O)COC(=O)c1ccccc1Nc1ccccc1`: the activation is -2.4%.
The value for `O=C(Oc1ccc([N+](=O)[O-])cc1)c1ccc(Cl)c(S(=O)(=O)N2CCCCC2)c1` was -4.7%.
Under `CN1CCN(c2ccc(S(=O)(=O)Nc3ccccc3)cc2[N+](=O)[O-])CC1` stands -2.2%.
The value for `O=C(Cn1nnc(-c2ccccc2)n1)NCc1ccc2c(c1)OCO2` was -1.1%; that for `O=C(Nc1nnc(SCc2ccccc2Cl)s1)c1cccc([N+](=O)[O-])c1` was -9.7%; that for `CCOc1ccc(NC(=S)NC(=O)/C=C/c2ccc(OC)cc2)c([N+](=O)[O-])c1` was 34.7%.
For the molecule `CSCC[C@H](NC(=O)OC(C)(C)C)C(=O)N/N=C/c1cc2ccc(C)cc2nc1Cl`, the activation is 1.8%.
Under `Cc1c(Cl)cnc(NC(=O)COC(=O)c2ccc(S(=O)(=O)NCc3ccco3)cc2)c1Cl` stands 12.8%; under `O=C(Cn1cnc2ccccc21)N/N=C/c1ccco1`, -5.8%.
On to `CCn1c2ccccc2c2cc(NC(=O)COC(=O)c3ccccc3Br)ccc21`, for which the activation is 0.6%.
Take `C/C(=N\NC(=O)CCn1nc(C)cc1C)C(C)(C)C`: the activation is 2.8%.
The value for `COc1ccc(NS(=O)(=O)c2ccc(NC(=S)NC(=O)/C=C/c3ccc(C)cc3)cc2)nn1` was 3.8%; that for `OCC(CO)(CO)NCc1ccc(-c2ccccc2)cc1` was 4.4%.
`Cc1cc(C)c(NC(=S)N2CCCC2C(=O)O)c(C)c1` (centres undefined): the activation was -3.4%.
On to `Cc1ccc(OCC(=O)Nc2ccccc2Sc2ccc(Cl)cc2)c([N+](=O)[O-])n1`, for which the activation is -1%.
With `O=C(CCCCCNC(=O)c1ccccc1)N/N=C/c1ccccc1`, the activation is -6.5%.
Under `CN(Cc1cccs1)C(=O)Cc1c[nH]c2ccccc12` stands -1.9%.
Under `CCCN(CCC)c1c([N+](=O)[O-])c(=O)oc2ccccc12` stands 2.9%.
Under `CCOC(=O)C1CCN(c2ccc(C(=O)O)cc2[N+](=O)[O-])CC1` stands -3.3%.
Regarding `CCCC/C(C)=N/NC(=O)NC1CCCCC1`, the activation was -0.9%.
On to `CC(C)[C@H](NC(=O)c1ccc(F)cc1)C(=O)OCC(=O)NC(=O)c1cccn1C`, for which the activation was 25.8%.
Under `CCOC(=O)c1c(/N=C/c2cc(C)ccc2O)sc2c1CCC2` stands -6%; under `N#Cc1c(NC(=O)c2ccc(N3CCOCC3)c([N+](=O)[O-])c2)sc2c1CCCC2`, -0.4%.
The value for `Clc1cccc(N=C2NN=C(c3ccc4c(c3)OCCO4)CS2)c1` was 4.8%; that for `Cc1c(Cl)cccc1NC(=O)CC1SC(=NCC2CCCO2)NC1=O` (centres undefined) was 2.9%; that for `CC(C)NC(=S)N1CCN(S(C)(=O)=O)CC1` was 0.6%.
Under `Cc1cccc(NC(=S)Nc2ccc3cn[nH]c3c2)c1` stands 0.1%; under `O=C(Nc1ccccc1Cl)c1ccccc1S(=O)(=O)c1ccccc1[N+](=O)[O-]`, 1%; under `Cc1cccc(NC(=O)Cn2c(=O)n(Cc3ccccc3)c(=O)c3c(C)c(C)sc32)c1`, 6.7%.
On to `O=C(NNC(=S)Nc1ccc(Br)cc1Cl)c1ccco1`, for which the activation is -7.7%.
With `CC(NC(=O)CSc1nc2c(cc1C#N)CN(C)CC2)c1ccccc1` (centres undefined), the activation is -1.5%.
The value for `c1ccc(C2=Nc3cccc4cccc(c34)N2)cc1` was 7%.
The value for `Cc1cc(C)c[n+](-c2nc3ccccc3nc2[N-]S(=O)(=O)c2cccs2)c1` was 2.1%; that for `CCCCNC(=O)CSc1nc2ccc(NC(=O)CSc3nnc(N)s3)cc2s1` was -3.6%; that for `Cc1cc(C(=O)CSc2nc(N)cc(=O)[nH]2)c(C)n1-c1cccc(F)c1` was 16.6%.
Under `Cc1c(C(=O)Nc2cccc(-c3nnc4n3CCCCC4)c2)oc2ccccc12` stands 0.4%; under `O=C(Oc1ccccc1Cl)c1ccc(N2CCOCC2)c([N+](=O)[O-])c1`, -0.9%; under `Cc1ccc(NC(=O)NC(=O)CSc2nnc(-c3ccc(OC(F)F)cc3)n2N)c(C)c1`, -3.1%.
On to `COc1ccc(NS(=O)(=O)c2ccc(NC(=O)c3ccc(N(C)S(C)(=O)=O)cc3)cc2)cc1`, for which the activation is -3.8%.
Under `COc1ccc(CCNC(=O)CSc2nc(-c3ccc(OC)c(OC)c3)ccc2C#N)cc1` stands 8.9%; under `O=C(COC(=O)c1ccc(Cl)nc1)NCc1ccc2c(c1)OCO2`, 4%.
On to `CCN(C(=O)COC(=O)c1c(NC(C)=O)sc(C)c1C)C1CCS(=O)(=O)C1` (centres undefined), for which the activation was 0.3%.
Regarding `O=C(COC(=O)Cn1cnc2ccccc21)Nc1cccc2c1C(=O)c1ccccc1C2=O`, the activation was 7.9%.
On to `COc1ccc(NC(=O)CN2C(=O)C(c3ccccc3)=NC23CCCCCC3)cc1OC`, for which the activation was -1.4%.
The value for `CCOc1ncccc1C(=O)N(C)CC(=O)Nc1ccc(F)cc1` was -3.5%; that for `Cc1ccc(O)c(CCc2ccccc2)n1` was -3.8%; that for `CCCn1c(SCC(=O)Nc2ccc(C)c(S(=O)(=O)N3CCOCC3)c2)n[nH]c1=O` was -1.4%.
The value for `CC1CCN(c2ccc(C(=O)NCc3ccc4c(c3)OCO4)cc2[N+](=O)[O-])CC1` was 0.5%; that for `CC(=O)c1ccc(NC(=O)Nc2ccc([N+](=O)[O-])cc2C)cc1` was -2.3%; that for `O=C(Nc1ccc2c(c1)OCO2)c1ccc(N2C(=O)c3ccccc3C2=O)cc1` was 23.5%.
Under `C=CCSc1nc2ccccc2[nH]1` stands 6.8%.
`Cc1ccc(C)c(NC(=S)NCC(c2cccnc2)N2CCOCC2)c1` (centres undefined): the activation was 5%.
Under `CC(Sc1nc2cc(Cl)ccc2s1)C(=O)Nc1ccc2c(c1)OCO2` (centres undefined) stands 0.6%; under `CCCCC(O)(CCCC)C(=O)NN(C(=O)CCl)c1ccccc1`, 3.4%.
The value for `Brc1ccc(-c2csc(N/N=C/c3ccc4c(c3)OCO4)n2)cc1` was 18.4%; that for `Cc1cccc(OCc2ccc(C(=O)Nc3ccc(F)cc3)cc2)c1` was -6.2%.
For `Cc1ccc(NC(=O)C(=O)NCc2ccc(/C=N/NC(=O)c3c(C)nc4cc(C)ccn34)o2)cc1`, the activation is 100%.
As for `COc1cc(OC)c(C(=O)OC(C)C(=O)Nc2cc(C(F)(F)F)ccc2Cl)cc1OC` (centres undefined), the activation was 4.1%.
The value for `COCCn1c(=NC(=O)c2ccccc2[N+](=O)[O-])sc2cc(S(C)(=O)=O)ccc21` was 2%; that for `CCCOC(=O)c1c(NC(=O)c2cnn3c2NC(c2ccccc2)CC3C(F)(F)F)sc2c1CCCC2` (centres undefined) was 62.7%.
Under `CC(C)C(=O)Nc1ccc2c3c(cccc13)CC2` stands -4.8%.
The value for `O=C(CSc1nc2ccccc2c(=O)n1CCCO)N1CCc2ccccc21` was 2.1%; that for `CCOc1ccc2c(=O)c(-c3ccc4c(c3)OCCCO4)c(C)oc2c1` was 3%; that for `O=C(Cc1c[nH]c2ccccc12)N/N=C/c1cccc(F)c1` was 1%.
On to `COc1ccc(C(CC(=O)Nc2ccc(C)cc2)NC(=O)C(F)(F)F)cc1` (centres undefined), for which the activation was -0.4%.
For the molecule `CCCn1c(C)cc(/C=C(\C#N)C(=O)OCC(=O)Nc2cc(OC)c(OC)c(OC)c2)c1C`, the activation was 3%.
For `O=C(N/N=C/c1cccc([N+](=O)[O-])c1)C1CC(=O)N(c2ccc(Br)cc2)C1` (centres undefined), the activation is -1.9%.
For `CC(=O)N1CCN(CC(=O)Nc2ccc(SC(F)F)cc2)CC1`, the activation is 2.9%.
As to `CN(C)CCCO/N=C(\c1ccccc1)c1ccncc1`, the activation was 3.7%.
Under `COc1ccccc1OCCC(=O)OCC(=O)NCc1ccccc1` stands 3.3%; under `O=C(COC(=O)CSc1nnc(-c2ccc(Cl)cc2)o1)Nc1cc(Cl)cc(Cl)c1`, 25.1%.
Under `COc1ccc([N+](=O)[O-])cc1NC(=O)c1ccc(N(Cc2ccccc2C)S(C)(=O)=O)cc1` stands 0.6%; under `Fc1ccccc1CNC(=S)Nc1ccc(Cl)cc1`, -7.2%; under `COc1ccc(-c2csc(NC(=O)COC(=O)Cc3ccc(Cl)cc3Cl)n2)cc1`, -1.1%.
The value for `Cc1ccc(-c2csc(NC(=O)c3cccs3)n2)cc1` was 3.8%.
In the case of `O=C(CSc1nc2ccccc2[nH]1)Nc1nc(-c2ccccc2)c(-c2ccccc2)o1`, the activation is -6.7%.
Under `CCOC(=O)c1c(NC(=S)Nc2ccccc2C)sc2c1CCC2` stands 2.8%; under `O=C(COC(=O)Cc1ccc(F)cc1)Nc1cc(S(=O)(=O)N2CCOCC2)ccc1N1CCCC1`, -2.5%; under `CC(C)(C)OC(=O)N/N=C/c1ccc(C(=O)O)cc1`, 0.2%.
Under `CCN(CC)c1ccc([N+](=O)[O-])cc1C(=O)O` stands -7%; under `Cc1cc2oc(=O)cc(CN3CCN(S(=O)(=O)c4cccs4)CC3)c2cc1C(C)C`, -0.5%.
As for `CC(C)N1C(=O)N(c2ccccc2)C(C)(O)CC1(C)C` (centres undefined), the activation was 3.2%.
As for `Cc1ccc(S(=O)(=O)N2CCN(CC(=O)N/N=C/c3cc([N+](=O)[O-])ccc3Cl)CC2)cc1`, the activation was -2.8%.
With `COc1ccc2oc(-c3cccc(NC(=O)CSc4ccc(Cl)cc4)c3)nc2c1`, the activation was 13.1%.
As for `COCCCNC(=O)Cn1cc(/C=C(\C#N)C(=O)N2CCN(c3ccccc3)CC2)c2ccccc21`, the activation is 0%.
The value for `CN(C)CCCNC(=S)NCc1ccc(Cl)cc1` was 2.8%.
